An excerpt weighted towards active compounds, which were near 7.5% of everything screened.
NPC1 promoter act – qHTS Assay for NPC1 Promoter Activators; Huh7 NPC1 promoter luciferase reporter, 24 h; Potency, µM (series often up to 9.22 µM), for inactives: at the highest dose activation, hits mostly activators; actives 2.4% (n = 320,000); further: % of control where 0% means no effect; nearly all actives have a fitted effect of over 60% in size
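Luminescence read-out of NPC1 promoter-driven luciferase in stably transfected Huh7 cells; compounds delivered in DMSO and left 24 h at 37C, 5% CO2, qHTS titration format.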
ELG1 genotox – qHTS screen for small molecules that induce genotoxicity in human embryonic kidney (HEK293T) cells expressing luciferase-tagged ELG1; Potency, µM (series often up to 46 µM), for inactives: at the top dose activity change, positive = activation, hits mostly activators; actives 1.3% (n = 330,000); HEK293T ELG1-luciferase reporter, luminescence, 16 h; further: % of control where 0% means no effect; nearly all actives have a fitted effect of over 60% in size
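Quantitative HTS format in 1536-well plates. HEK293T ELG1-luciferase reporter cells receive test compound and are incubated 16 hr at 37 °C, 5% CO2; ONE-Glo added, 30 min room temperature, then luminescence read.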
FLuc modulator – qHTS profiling assay for firefly luciferase inhibitor/activator using purifed enzyme and Km concentrations of substrates (counterscreen for miR-21 project). Luciferin 4-monooxygenase (Photinus pyralis), P08659. actives 6.9% (n = 360,000). Potency, µM (highest dose often 57.5 µM), for inactives: at the highest dose activity change, negative = inhibition, actives largely listed as inhibitors. purified FLuc, Km substrates, luminescence inhibition;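 further: plate controls were vehicle for no effect and reference inhibitor for full effect; nearly all actives have a fitted effect of over 55% in size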
Target sequence (P08659 whole entry, looked up): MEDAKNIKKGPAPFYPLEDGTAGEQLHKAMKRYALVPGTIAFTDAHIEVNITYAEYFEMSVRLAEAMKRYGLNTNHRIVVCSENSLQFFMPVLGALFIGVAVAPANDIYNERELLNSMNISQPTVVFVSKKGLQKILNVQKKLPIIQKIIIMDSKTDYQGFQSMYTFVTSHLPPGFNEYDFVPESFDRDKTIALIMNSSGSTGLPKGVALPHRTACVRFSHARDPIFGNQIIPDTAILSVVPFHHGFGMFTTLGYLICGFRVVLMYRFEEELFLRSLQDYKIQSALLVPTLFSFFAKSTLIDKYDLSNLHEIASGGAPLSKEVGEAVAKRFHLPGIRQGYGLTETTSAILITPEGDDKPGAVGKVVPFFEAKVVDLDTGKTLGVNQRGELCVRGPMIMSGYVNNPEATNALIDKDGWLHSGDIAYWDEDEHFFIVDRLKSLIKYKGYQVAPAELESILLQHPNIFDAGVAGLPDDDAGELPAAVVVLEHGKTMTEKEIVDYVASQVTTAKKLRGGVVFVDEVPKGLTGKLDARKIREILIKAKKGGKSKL
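Biochemical qHTS of compounds, final roughly 60 µM downward over six points, against 10 nM purified firefly luciferase using Km concentrations of substrates (10 uM D-luciferin, 10 uM ATP) in Tris acetate pH 7.5 buffer; luminescence output.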
Rab9 promoter act – qHTS Assay for Rab9 Promoter Activators; Huh7 Rab9 promoter-luciferase reporter, luminescence, 24 h; Potency, µM (top dose mostly 9.22 µM), for the others: top-dose activation, negative = inhibition, usual class: activators; actives 2.8% (n = 320,000); AID 485297, 2010; further: % of control where 0% means no effect; nearly all actives have a fitted effect of over 60% in size
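Stable Rab9-luc Huh7, 1500 cells/well, 2 h settle; cmpd in DMSO, 24 h, 37 °C/5% CO2; luciferase reagent 10 min RT; luminescence.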
SMN2 splice up – qHTS Assay for Enhancers of SMN2 Splice Variant Expression; Potency, µM (highest dose often 46.1 µM), without a hit: at the top dose activity change, positive = activation, most hits filed as activators; actives 2.8% (n = 210,000); HEK293 SMN2-luciferase splicing reporter, luminescence, 30-36 h; further: % of control where 0% means no effect; nearly all actives have a fitted effect of over 55% in size
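HEK293 cells carry an SMN2 […]–luciferase reporter in which exon 7 inclusion puts luciferase in frame. Cells were plated 10-12 h before compound addition, then incubated 30-36 h at 37C. ONE-Glo luminescence was read; sodium butyrate at 4.5 mM final served as control.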
Luc counter – Counterscreen for Luciferase (Kinase-Glo TM) Inhibition; Kinase-Glo luciferase, ATP luminescence, 8 min; Potency, µM (highest dose often 38.3 µM), without a hit: top-dose activity change, negative = inhibition, usual class: inhibitors; actives 0.28% (n = 200,000); Luciferin 4-monooxygenase (Photuris pensylvanica), Q27757; further: on the % scale 0 is the no-effect control and ±100 the full control effect; nearly all actives have a fitted effect of over 60% in size
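Substrate mix (final 50 mM imidazole pH 7.2, 50 mM KCl, 7 mM MgCl2, 10 uM ATP, 0.01% Tween 20, 0.05% BSA) plus pin-tool compound, then Kinase-Glo detection mix; 8 min ambient, luminescence read.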
The depositor's hits bear a star; ? = inconclusive; . = no result given; [ ] = another dose, or the depositor's remark. The call rests on the fitted dose curve; in most records, active means well fitted curve in the direction sought with a large enough effect; inconclusive means small, poorly fitted or top-dose-only effect, or another doubt; inactive means no such curve, though single readings can be large; an effect the other way counts as inactive or inconclusive. Potency means the concentration at half of the fitted maximal effect.

SMILES | NPC1 promoter act | ELG1 genotox | FLuc modulator | Rab9 promoter act | SMN2 splice up | Luc counter
CCCc1nn2cc(-c3ccc(C)c(C)c3)nc2s1 | . | . | 0.19µM* | . | 1.26µM* | .
C/C(=N\NC(=O)c1ccccc1OCc1ccc(F)cc1)c1ccccn1 | -4.0% | 4.9% | 21.3µM* | -19.0% | . | .
COc1ccccc1-c1noc(-c2ccccc2C(=O)Nc2ccccc2)n1 | 11.2% | 3.8% | 10.7µM* | 25.9% | -3.2% | 8.3%
c1ccc(CCSc2nccn2-c2ccccc2)cc1 | 2.82µM* | ? | 3.38µM* | 3.16µM* | 20µM* | -0.8%
CCc1cc(CNC(=O)CCc2nnc(CCCc3ccccc3)o2)on1 | ? | 18.3µM* | 19µM* | 3.55µM* | 15.8µM* | 0.5%
O=C(CCc1nnc(CCCCc2ccccc2)o1)NCCN1CCOC1=O | 1.8% | 15.1% | 16.9µM* | 0.2% | . | -1.8%
CCOC(=O)c1ccc(OCC(=O)c2ccc(O)cc2O)cc1 | 21.0% | ? | 6.75µM* | 22.4% | -1.7% | -10.7%
CCn1nc(C)c(Br)c1-c1nc(CS(=O)(=O)c2ccc(F)cc2)no1 | -2.8% | -0.3% | -2.7% | 4.0% | . | .
COc1ccc(Nc2cc(C)c3ccccc3n2)cc1 | 27.7% | ? | 13.5µM* | ? | ? | 2.8%
C=CCOc1ccc(/C=C2\SC(=S)N(NS(=O)(=O)c3ccccc3)C2=O)cc1 | -1.7% | 0.2% | ? | 2.2%[1.84 µM] | . | .
N/C(=N\OC(=O)c1cccc2ccccc12)c1cccc([N+](=O)[O-])c1 | 12.1% | 1.0% | ? | 14.6% | 13.4% | 0.0%
O=C(Nc1cccnc1)c1ccc2ccccc2c1O | 2.51µM* | ? | 2.13µM* | 2µM* | . | .
CSc1ccccc1NC(=O)Nc1cccc(F)c1 | 15.6% | 1.3% | 21.3µM* | ? | . | .
Cc1ccc(NC(=O)c2ccccc2)cc1 | 2µM* | ? | 6.01µM* | 2.24µM* | 14.1µM* | -16.1%
COC(=O)c1sc(-c2cccs2)cc1N | ? | ? | 12µM* | 26.5% | . | .
CNC(=O)c1c(NC(=O)c2ccc3ncsc3c2)sc(C)c1C | -1.3% | 24.3% | ? | 1.2% | . | .
CCOC(=O)c1c[nH]n(-c2ccc(C)cc2)c1=O | 13.9% | 11.3% | ? | 29.5% | 9.0% | 1.5%
CCOc1ccc2nc(NC(=O)c3ccccn3)sc2c1 | 0.1µM* | ? | 0.379µM* | ? | . | .
CCCCNc1nc2ccccc2c2nc(-c3ccccc3)nn12 | . | . | 2.9% | . | -9.1% | .
CCCCNC(=O)/C=C/c1cccs1 | 10.2% | 13.6% | ? | 18.5% | 11.2% | -2.4%
Cc1ccc(C(=O)Nc2scc(-c3ccccc3)c2C(=O)O)o1 | -1.1% | 6.5% | 15.1µM* | 3.2% | 4.2% | -14.3%
CCCOC1CCCN(C(=O)CCc2nnc(-c3ccc4c(c3)OCO4)o2)C1 (centres undefined) | ? | ? | ? | 3.16µM* | . | .
CN(C)S(=O)(=O)c1cccc(C(=O)Nc2ccc(Cl)cn2)c1 | ? | ? | 13.5µM* | ? | 5.9% | -2.8%
CCC(=O)Nc1ccc2c(c1)ncn2-c1ccc(OC)cc1 | 11.7% | 18.4µM* | 26.9µM* | 18.7% | 12.6µM* | -1.8%
Cc1nc2nc(-c3ccc(F)cc3)cn2nc1C | ? | 1.64µM* | 2.13µM* | 0.282µM* | . | .
COC(=O)CNC(=O)CSc1ccccn1 | -0.1% | -0.4% | -3.6% | -5.7% | . | .
COc1ccc2c(c1)c(=O)oc1c(C)c(OCC(=O)N3CCc4ccccc4C3)ccc12 | -2.1% | 1.8% | -13.1% | 6.7% | -18.2% | -6.7%
Cc1ccccc1OCC(=O)Nc1cccc2nsnc12 | -1.6% | 16.5% | ? | 0.4% | 28.5% | -4.1%
